From the supplement of paper PMC8975748
Counter-ions that a name gives are not always drawn. ± gives the standard deviation of the averaged measurements.

Columns and labels:
[1] = tested on: Saccharomyces cerevisiae BY4741 SeMeCo community; assay: mean cell size (pixel area) (pixels); higher = larger cells; details: 10 µM; 24 h; SM minimal medium
Procedure, shortened: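 Plates of 384 wells were acoustically predosed with drug at a final 10 µM in SM medium, and 70 µl of a Saccharomyces cerevisiae BY4741 preculture diluted from OD600 = 1.0 to OD600 = 0.3 was added for 24 h. The yeast formed a four-plasmid fluorescent community in which each plasmid complements one auxotrophy and carries a fluorescent marker. Fixed cells were imaged by automated confocal microscopy and analysed in Harmony for mean cell pixel area per well. Values are means of 3 replicates. Same SeMeCo high-content imaging drug screen: Selleck FDA-approved drugs at 10 µM, 24 h in SM medium, 384-well plates, 3 replicates.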

[2] = tested on: Saccharomyces cerevisiae BY4741 SeMeCo community; assay: z-score of prototroph abundance vs DMSO median; higher = larger share of this subpopulation than in DMSO controls; details: 10 µM; 24 h; SM minimal medium; subpopulation (auxotrophy): Prototroph
Procedure, shortened: (§1)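 A Saccharomyces cerevisiae BY4741 community carried four plasmids, each restoring one auxotrophy and encoding a distinct fluorescent protein. It was pre-grown overnight to OD600 1.0, diluted to 0.3, and 70 µl was added to 384-well plates acoustically predosed with library drugs (10 µM final), then grown 24 h in minimal SM medium. Cells were paraformaldehyde-fixed and imaged by automated confocal microscopy, with single-auxotroph fluorescent strains setting thresholds and autofluorescence correction. Each subpopulation's abundance was scored as a z-score against the vehicle-well median.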

[3] = tested on: Saccharomyces cerevisiae BY4741 SeMeCo community; assay: z-score of subpopulation abundance vs DMSO median, subpopulation auxotrophic for M; higher = larger share of this subpopulation than in DMSO controls; details: 10 µM; 24 h; SM minimal medium; subpopulation (auxotrophy): M
Procedure, shortened: as §1

[4] = tested on: Saccharomyces cerevisiae BY4741 SeMeCo community; assay: z-score of subpopulation abundance vs DMSO median, subpopulation auxotrophic for L; higher = larger share of this subpopulation than in DMSO controls; details: 10 µM; 24 h; SM minimal medium; subpopulation (auxotrophy): L
Procedure, shortened: as §1

[5] = tested on: Saccharomyces cerevisiae BY4741 SeMeCo community; assay: z-score of subpopulation abundance vs DMSO median, subpopulation auxotrophic for U; higher = larger share of this subpopulation than in DMSO controls; details: 10 µM; 24 h; SM minimal medium; subpopulation (auxotrophy): U
Procedure, shortened: as §1

[6] = tested on: Saccharomyces cerevisiae BY4741 SeMeCo community; assay: z-score of subpopulation abundance vs DMSO median, subpopulation auxotrophic for H; higher = larger share of this subpopulation than in DMSO controls; details: 10 µM; 24 h; SM minimal medium; subpopulation (auxotrophy): H
Procedure, shortened: as §1

[7] = tested on: Saccharomyces cerevisiae BY4741 SeMeCo community; assay: z-score of subpopulation abundance vs DMSO median, subpopulation auxotrophic for LU; higher = larger share of this subpopulation than in DMSO controls; details: 10 µM; 24 h; SM minimal medium; subpopulation (auxotrophy): LU
Procedure, shortened: as §1

[8] = tested on: Saccharomyces cerevisiae BY4741 SeMeCo community; assay: z-score of subpopulation abundance vs DMSO median, subpopulation auxotrophic for LM; higher = larger share of this subpopulation than in DMSO controls; details: 10 µM; 24 h; SM minimal medium; subpopulation (auxotrophy): LM
Procedure, shortened: as §1

[9] = tested on: Saccharomyces cerevisiae BY4741 SeMeCo community; assay: z-score of subpopulation abundance vs DMSO median, subpopulation auxotrophic for HM; higher = larger share of this subpopulation than in DMSO controls; details: 10 µM; 24 h; SM minimal medium; subpopulation (auxotrophy): HM
Procedure, shortened: as §1

[10] = tested on: Saccharomyces cerevisiae BY4741 SeMeCo community; assay: z-score of subpopulation abundance vs DMSO median, subpopulation auxotrophic for UM; higher = larger share of this subpopulation than in DMSO controls; details: 10 µM; 24 h; SM minimal medium; subpopulation (auxotrophy): UM
Procedure, shortened: as §1

[11] = tested on: Saccharomyces cerevisiae BY4741 SeMeCo community; assay: z-score of subpopulation abundance vs DMSO median, subpopulation auxotrophic for HL; higher = larger share of this subpopulation than in DMSO controls; details: 10 µM; 24 h; SM minimal medium; subpopulation (auxotrophy): HL
Procedure, shortened: as §1

[12] = tested on: Saccharomyces cerevisiae BY4741 SeMeCo community; assay: z-score of subpopulation abundance vs DMSO median, subpopulation auxotrophic for HLU; higher = larger share of this subpopulation than in DMSO controls; details: 10 µM; 24 h; SM minimal medium; subpopulation (auxotrophy): HLU
Procedure, shortened: as §1

[13] = tested on: Saccharomyces cerevisiae BY4741 SeMeCo community; assay: z-score of subpopulation abundance vs DMSO median, subpopulation auxotrophic for HLM; higher = larger share of this subpopulation than in DMSO controls; details: 10 µM; 24 h; SM minimal medium; subpopulation (auxotrophy): HLM
Procedure, shortened: as §1

[14] = tested on: Saccharomyces cerevisiae BY4741 SeMeCo community; assay: z-score of subpopulation abundance vs DMSO median, subpopulation auxotrophic for HUM; higher = larger share of this subpopulation than in DMSO controls; details: 10 µM; 24 h; SM minimal medium; subpopulation (auxotrophy): HUM
Procedure, shortened: as §1

[15] = tested on: Saccharomyces cerevisiae BY4741 SeMeCo community; assay: z-score of subpopulation abundance vs DMSO median, subpopulation auxotrophic for LUM; higher = larger share of this subpopulation than in DMSO controls; details: 10 µM; 24 h; SM minimal medium; subpopulation (auxotrophy): LUM
Procedure, shortened: as §1

[16] = tested on: Saccharomyces cerevisiae BY4741 SeMeCo community; assay: z-score of subpopulation abundance vs DMSO median, subpopulation auxotrophic for HLUM; higher = larger share of this subpopulation than in DMSO controls; details: 10 µM; 24 h; SM minimal medium; subpopulation (auxotrophy): HLUM
Procedure, shortened: as §1

[17] = tested on: Saccharomyces cerevisiae BY4741 SeMeCo community; assay: z-score of subpopulation abundance vs DMSO median, subpopulation auxotrophic for HU; higher = larger share of this subpopulation than in DMSO controls; details: 10 µM; 24 h; SM minimal medium; subpopulation (auxotrophy): HU
Procedure, shortened: as §1

| SMILES | mean cell size [1] | z-score of prototroph abundance [2] | z-score of subpopulation abundance [3] | z-score of subpopulation abundance [4] | z-score of subpopulation abundance [5] | z-score of subpopulation abundance [6] | z-score of subpopulation abundance [7] | z-score of subpopulation abundance [8] | z-score of subpopulation abundance [9] | z-score of subpopulation abundance [10] | z-score of subpopulation abundance [11] | z-score of subpopulation abundance [12] | z-score of subpopulation abundance [13] | z-score of subpopulation abundance [14] | z-score of subpopulation abundance [15] | z-score of subpopulation abundance [16] | z-score of subpopulation abundance [17] |
| --- | --- | --- | --- | --- | --- | --- | --- | --- | --- | --- | --- | --- | --- | --- | --- | --- | --- |
| CC1CCc2cc(F)cc3c(=O)c(C(=O)O)cn1c23 (stereo not drawn) [Flumequine] | 12.3 ± 0.18 | 1.18 | -1.12 | -0.69 | 0.29 | -1 | -0.58 | -1.29 | -1.42 | -1.16 | -0.81 | 0.18 | -0.73 | -0.88 | -0.22 | 0.55 | – |
| CN1CCN2c3ncccc3Cc3ccccc3C2C1 (stereo not drawn) [Mirtazapine] | 12.38 ± 0.12 | 0.24 | 0.18 | -0.64 | 0.29 | -0.51 | -0.59 | -0.11 | -0.07 | – | -0.38 | -0.45 | -0.85 | 1.07 | – | -0.87 | – |
| CCOC(=O)C1=C(C)NC(C)=C(C(=O)OC)C1c1cccc([N+](=O)[O-])c1 (stereo not drawn) [Nitrendipine] | 12.5 ± 0.13 | – | -0.21 | -1.96 | 1.29 | -0.06 | -0.48 | -1.23 | -0.08 | 0.62 | -0.8 | -0.48 | -0.87 | 0.52 | -1.36 | -1.04 | – |
| NC[C@@H]1O[C@H](O[C@H]2[C@@H](O)[C@H](O[C@@H]3[C@@H](O)[C@H](N)C[C@H](N)[C@H]3O[C@H]3O[C@H](CO)[C@@H](O)[C@H](O)[C@H]3N)O[C@@H]2CO)[C@H](N)[C@@H](O)[C@@H]1O [Paromomycin Sulfate] | 12.31 ± 0.12 | – | 1.04 | 0.88 | -0.06 | 0.2 | -0.04 | 1.42 | 1.15 | -0.2 | 0.39 | -0.44 | 0.02 | 0.69 | 0.8 | – | -0.92 |
| CCN(CC)CC#CCOC(=O)C(O)(c1ccccc1)C1CCCCC1 (stereo not drawn) [Oxybutynin] | 12.5 ± 0.29 | -0.02 | -0.18 | -0.14 | 0.19 | -0.43 | -0.54 | -0.42 | -0.23 | -0.47 | -0.47 | -0.2 | -0.46 | 0.54 | -0.32 | – | 0.37 |
| Cc1cc(-n2c(=O)[nH]c(=O)n(C)c2=O)ccc1Oc1ccc(SC(F)(F)F)cc1 [Toltrazuril] | 12.53 ± 0.12 | 0.02 | -0.11 | -0.15 | -0.51 | 0.2 | -0.65 | -0.18 | 0.1 | -0.14 | 0.24 | 0 | -0.31 | -0.45 | -0.13 | 0.28 | – |
| COc1ccnc(C[S+]([O-])c2nc3cc(-n4cccc4)ccc3[nH]2)c1C (stereo not drawn) [Ilaprazole] | 12.6 ± 0.45 | -0.51 | -0.98 | 2.44 | -1.42 | 4.64 | 0 | 0.85 | 0.96 | -1.96 | 3.84 | 0.92 | 1.1 | -1.45 | -0.52 | – | -0.45 |
